# Measured values: PubChem BioAssay (EPA / NIEHS)
# Records with an inconclusive call do not appear. More than one record can exist for a structure, and the calls need not agree. Active and inactive are the calls of the source. Rule for the calls, unless noted: active = hit-call score of the fitted dose curve at least 0.9, where 1 is the maximum; inactive = score below 0.9.
# How the values were obtained:
# [1] = biological target: rat Thyrotropin Releasing Hormone Receptor (TRH), Trhr (gene 25570) (UniProt Q01717); assay: NVS_GPCR_rTRH: NovaScreen (NVS) G Protein-Coupled Receptor Assay for rat Thyrotropin Releasing Hormone Receptor (TRH) (AID 2283329; active = hit-call score of the fitted dose curve at least 0.9, where 1 is the maximum;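 note: hit means lower bound tracer signal versus DMSO baseline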)
# Chain of rat Thyrotropin Releasing Hormone Receptor (TRH), Trhr (gene 25570) (Q01717 whole entry, looked up): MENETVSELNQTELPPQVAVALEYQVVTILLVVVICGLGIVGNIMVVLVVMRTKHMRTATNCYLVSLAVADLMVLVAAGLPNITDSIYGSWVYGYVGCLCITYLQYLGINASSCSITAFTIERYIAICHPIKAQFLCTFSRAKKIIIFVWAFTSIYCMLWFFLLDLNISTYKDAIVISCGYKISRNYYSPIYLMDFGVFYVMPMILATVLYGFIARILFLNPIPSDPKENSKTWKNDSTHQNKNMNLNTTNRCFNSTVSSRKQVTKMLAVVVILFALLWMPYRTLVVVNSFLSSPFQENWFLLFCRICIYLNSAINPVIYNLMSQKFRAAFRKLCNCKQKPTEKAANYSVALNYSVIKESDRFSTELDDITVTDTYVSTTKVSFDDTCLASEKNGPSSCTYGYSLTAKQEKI
# Summary of the method: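 Rat forebrain membrane prep, radioligand displacement, filter scintillation readout at 4 h. Single conc 25 uM, duplicate; actives retested as concentration series. DMSO = negative control/baseline.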
# [2] = CCTE_Shafer_MEA_acute_firing_rate_mean: CCTE's Neural Acute Assay for Mean Firing Rate, Shafer Lab (AID 2284009);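 note: analyzed for loss of signal so actives lower firing rate relative to DMSO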
# Summary of the method: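 Primary rat cortical neurons on 16-electrode MEA wells were exposed on DIV 13 or 15 to compound (0.03-40 uM). Spike counts per recording time, averaged over electrodes, were compared between 40-min baseline and 40-min post-exposure recordings as percent change.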
# [3] = CCTE_Shafer_MEA_acute_burst_number: CCTE's Neural Acute Assay for Single-Electrode Bursts, Shafer Lab (AID 2284013)
# Summary of the method: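 Primary rat cortical neurons on 16-electrode MEA wells, DIV 13 or 15, exposed to compound (0.03-40 uM; ≥3 wells); 40-min recordings at 37 C before and after treatment. Burst count expressed as percent change from baseline, DMSO as negative control.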
# [4] = CCTE_Shafer_MEA_acute_burst_duration_mean: CCTE's Neural Acute Assay for Mean Burst Duration, Shafer Lab (AID 2284014);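 note: hits are decreases in mean burst duration relative to DMSO controls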
# Summary of the method: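 Mean burst duration was compared between a 40 min baseline and a 40 min recording in the presence of compound (0.03-40 uM, 37 C), giving percent change per well. Cultures were rat cortical neurons at DIV 13 or 15; wells needed ≥10 active electrodes.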
# [5] = CCTE_Shafer_MEA_acute_interburst_interval_mean: CCTE's Neural Acute Assay for Mean Interburst Interval, Shafer Lab (AID 2284016);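 note: percent change of mean interburst interval versus each well's own pre-dose baseline; curves fitted for decrease in interburst interval relative to DMSO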
# Summary of the method: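 Rat cortical cultures, DIV 13/15; 20 min equilibration, 40 min baseline, compound 0.03-40 uM, 40 min re-recording, 37 C. Spikes detected at 8x rms noise (300-5000 Hz band-pass). Endpoint: % change in interburst interval, fitted in loss direction vs DMSO.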
# [6] = CCTE_Shafer_MEA_acute_burst_percentage_mean: CCTE's Neural Acute Assay for Percentage of Spikes in a Burst, Shafer Lab (AID 2284017);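 for AC50: curve fitted for loss of signal so potency reflects decreased burst percentage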
# Summary of the method: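 Rat cortical cultures, DIV 13/15, 37 C. Spikes detected at 8x rms noise (300-5000 Hz band-pass). Burst spikes/total spikes averaged across electrodes per well; % change post- vs pre-treatment (40 min each), loss-of-signal fit vs DMSO.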
# [7] = CCTE_Shafer_MEA_acute_burst_percentage_std: CCTE's Neural Acute Assay for Standard Deviation of Burst Percentage, Shafer Lab (AID 2284018);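 note: fitted in the negative direction so actives lower burst percentage SD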
# Summary of the method: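 Value is percent change from baseline in the across-electrode SD of spikes-in-bursts percentage, wells with >/= 10 active electrodes. Acute 40-min exposure to 0.03-40 uM on DIV 13 or 15 rat cortical cultures, recorded at 37 C after 40-min baseline.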
# [8] = CCTE_Shafer_MEA_acute_per_network_burst_spike_number_mean: CCTE's Neural Acute Assay for Average Number of Spikes in a Network Burst, Shafer Lab (AID 2284019);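 for AC50: curve fitted for loss of signal so actives reduce spikes per network burst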
# Summary of the method: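 Percent change from baseline in mean spikes per network burst, spikes detected at 8x rms noise. Each compound at 0.03-40 uM in at least three wells of rat cortical cultures, recorded 40 min before and 40 min during exposure.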
# [9] = CCTE_Shafer_MEA_acute_per_network_burst_spike_number_std: CCTE's Neural Acute Assay for Standard Deviation of Number of Spikes in a Network Burst, Shafer Lab (AID 2284020);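 note: fitted for decrease in spike-number SD versus DMSO so actives lower it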
# Summary of the method: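 Endpoint: percent change from 40 min baseline in standard deviation of spikes per network burst, after 40 min compound exposure (0.03-40 uM, 37 C). Cortical rat neurons on MEA at DIV 13 or 15; spikes detected at 8x rms noise, 300-5000 Hz band-pass.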
# [10] = CCTE_Shafer_MEA_acute_network_burst_percentage: CCTE's Neural Acute Assay for Percentage of Network Bursts, Shafer Lab (AID 2284022);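 note: curves fitted for loss so actives lower network burst percentage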
# Summary of the method: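 Rat primary cortical neuron networks on 48-well MEA plates, DIV 13 or 15, treated acutely with compound (0.03-40 uM, at least three wells). Percent of spikes within network bursts compared between 40-min recordings before and during exposure at 37 C, expressed as percent change.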
# [11] = CCTE_Shafer_MEA_acute_cross_correlation_area: CCTE's Neural Acute Assay for Area of Cross Correlation, Shafer Lab (AID 2284024);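 note: curves fitted for loss of cross-correlation area so actives lower synchrony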
# Summary of the method: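 Rat primary cortical neurons on 48-well MEA, DIV 13 or 15; compounds 0.03-40 uM. Baseline and post-exposure 40 min recordings at 37 C; percent change in area under pooled inter-electrode cross-correlation near zero lag, relative to DMSO.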
# [12] = CCTE_Shafer_MEA_acute_cross_correlation_HWHM: CCTE's Neural Acute Assay for Cross Correlation at Half Width at Half Maximum, Shafer Lab (AID 2284026);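 note: percent change per well from pre-dose baseline in spike cross-correlogram half width; hits are a decrease in cross-correlogram half width relative to DMSO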;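 for outcome: spontaneous network firing of rat primary cortical neurons on multiwell microelectrode arrays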
# Summary of the method: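 Rat primary cortical neurons on 48-well MEA plates; 40-min baseline and 40-min post-exposure recordings at 37 C on DIV 13 or 15, compounds 0.03-40 uM. Spikes detected at 8x rms noise; percent change in cross-correlogram HWHM per well vs baseline.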
# [13] = CCTE_Shafer_MEA_acute_synchrony_index: CCTE's Neural Acute Assay for Synchrony, Shafer Lab (AID 2284027);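 note: network synchrony index of spontaneous spiking in primary rat cortical neurons on MEAs; fitted for loss of signal so actives lower synchrony relative to DMSO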
# Summary of the method: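 Rat cortical cultures, DIV 13/15; spikes detected at 8x rms noise, 300-5000 Hz band-pass. Compound 0.03-40 uM, ≥3 wells; 40-min pre- and post-exposure recordings, 37 C. Readout: % change in synchrony index; loss-of-signal fit vs DMSO.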
# [14] = CCTE_Shafer_MEA_acute_LDH: CCTE's Lactate Dehydrogenase Assay for Cytotoxicity in the Neural Acute Assay, Shafer Lab (AID 2284086; active = hit-call score of the fitted dose curve at least 0.9, where 1 is the maximum;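 note: active means LDH release rises above DMSO vehicle level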)
# Summary of the method: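 LDH absorbance at 490 nm in medium taken right after 40-min compound exposure; rat primary cortical neuron networks on MEA plates, days post-plating 13 or 15. Increase over DMSO baseline scored as cytotoxicity.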
# [15] = biological target: rat Peripheral-type Benzodiazepine Receptor (PBR), Tspo (gene 24230) (UniProt P16257); assay: NVS_MP_rPBR: NovaScreen (NVS) Membrane Protein Assay for rat Peripheral-type Benzodiazepine Receptor (PBR) (AID 2283335; active = hit-call score of the fitted dose curve at least 0.9, where 1 is the maximum)
# Chain of rat Peripheral-type Benzodiazepine Receptor (PBR), Tspo (gene 24230) (P16257 whole entry, looked up): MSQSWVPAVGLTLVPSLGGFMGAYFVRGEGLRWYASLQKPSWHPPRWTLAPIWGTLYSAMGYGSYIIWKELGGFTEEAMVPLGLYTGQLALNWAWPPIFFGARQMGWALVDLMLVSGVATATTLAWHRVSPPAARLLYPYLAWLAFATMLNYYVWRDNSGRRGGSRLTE
# Summary of the method: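 Single-concentration duplicate screening at 25 uM preceded concentration-series retesting of actives. Binding of a specific radioligand to rat kidney membrane PBR was read by filtration radiodetection after 1 h, with plate-wise positive and negative controls.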
# [16] = biological target: Estrogen receptor (Homo sapiens) (UniProt P03372); assay: NVS_NR_hER: NovaScreen (NVS) Nuclear Receptor Binding Assay for human Estrogen Receptor (ER) (AID 2283348; active = hit-call score of the fitted dose curve at least 0.9, where 1 is the maximum)
# Chain of Estrogen receptor (Homo sapiens) (P03372 whole entry, looked up): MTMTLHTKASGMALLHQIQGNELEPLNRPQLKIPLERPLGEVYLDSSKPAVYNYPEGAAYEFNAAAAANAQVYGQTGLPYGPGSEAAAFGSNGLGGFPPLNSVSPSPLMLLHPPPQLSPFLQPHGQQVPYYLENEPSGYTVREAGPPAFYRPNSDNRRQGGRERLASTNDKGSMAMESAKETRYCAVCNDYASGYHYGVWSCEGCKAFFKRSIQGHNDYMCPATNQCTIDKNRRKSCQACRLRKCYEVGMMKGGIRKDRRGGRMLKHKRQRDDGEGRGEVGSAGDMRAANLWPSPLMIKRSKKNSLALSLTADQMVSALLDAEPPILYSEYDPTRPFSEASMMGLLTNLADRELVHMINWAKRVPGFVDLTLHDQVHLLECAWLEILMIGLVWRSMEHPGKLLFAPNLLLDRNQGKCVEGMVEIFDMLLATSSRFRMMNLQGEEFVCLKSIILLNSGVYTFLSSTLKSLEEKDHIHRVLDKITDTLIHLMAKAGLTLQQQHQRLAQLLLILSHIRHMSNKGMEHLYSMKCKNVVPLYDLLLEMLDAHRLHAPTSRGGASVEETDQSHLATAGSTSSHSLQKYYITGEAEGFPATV
# Summary of the method: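 Cell-free MCF7-derived ER preparation, specific radioligand displaced by test compound, read by scintillation counting 18 h post-dosing. Duplicate single-point 25 uM screen, then concentration-response confirmation; DMSO baseline.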
# [17] = biological target: human Phosphoinositide 3-kinase alpha (PI3Ka), PIK3CA (gene 5290) (UniProt P42336); assay: NVS_ENZ_hPI3Ka: NovaScreen (NVS) Enzymatic Assay for human Phosphoinositide 3-kinase alpha (PI3Ka) (AID 2283196; active = hit-call score of the fitted dose curve at least 0.9, where 1 is the maximum)
# Chain of human Phosphoinositide 3-kinase alpha (PI3Ka), PIK3CA (gene 5290) (P42336 whole entry, looked up): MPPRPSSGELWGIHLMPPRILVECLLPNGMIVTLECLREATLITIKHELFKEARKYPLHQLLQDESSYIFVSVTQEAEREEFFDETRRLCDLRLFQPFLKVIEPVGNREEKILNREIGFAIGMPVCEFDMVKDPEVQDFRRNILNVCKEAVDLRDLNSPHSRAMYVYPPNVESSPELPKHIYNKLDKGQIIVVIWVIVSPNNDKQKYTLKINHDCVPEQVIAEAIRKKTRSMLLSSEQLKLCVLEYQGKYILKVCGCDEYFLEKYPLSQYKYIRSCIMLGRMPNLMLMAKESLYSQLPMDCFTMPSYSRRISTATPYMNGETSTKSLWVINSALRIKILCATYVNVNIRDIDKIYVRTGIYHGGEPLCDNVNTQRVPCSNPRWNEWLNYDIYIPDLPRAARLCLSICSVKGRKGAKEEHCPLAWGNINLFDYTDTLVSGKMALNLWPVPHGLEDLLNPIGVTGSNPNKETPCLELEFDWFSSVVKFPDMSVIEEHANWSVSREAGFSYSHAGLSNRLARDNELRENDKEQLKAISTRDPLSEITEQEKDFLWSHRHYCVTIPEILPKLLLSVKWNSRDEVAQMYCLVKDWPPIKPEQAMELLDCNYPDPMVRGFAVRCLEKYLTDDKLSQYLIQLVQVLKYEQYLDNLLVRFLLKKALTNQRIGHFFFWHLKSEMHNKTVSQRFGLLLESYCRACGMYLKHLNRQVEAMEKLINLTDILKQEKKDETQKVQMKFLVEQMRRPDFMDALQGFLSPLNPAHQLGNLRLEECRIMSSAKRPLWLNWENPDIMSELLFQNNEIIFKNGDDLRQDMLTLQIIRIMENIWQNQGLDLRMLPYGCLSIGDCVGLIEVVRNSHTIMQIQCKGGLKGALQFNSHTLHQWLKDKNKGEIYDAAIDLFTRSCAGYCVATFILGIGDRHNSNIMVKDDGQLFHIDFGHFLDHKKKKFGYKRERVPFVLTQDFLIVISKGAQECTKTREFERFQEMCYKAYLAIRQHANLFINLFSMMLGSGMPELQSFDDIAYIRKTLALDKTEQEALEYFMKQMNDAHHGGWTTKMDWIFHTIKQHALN
# Summary of the method: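 Chemicals were first screened at 25 uM in duplicate, then hits were run as concentration series up to 50 uM. Enzyme activity was measured by fluorescence after mobility-shift separation, with loss of signal relative to DMSO taken as activity.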
# [18] = biological target: AR (gene 367) (UniProt P10275); assay: ACEA_AR_antagonist_80hr: ACEA Biosciences xCELLigence Real-Time Cell Analysis on Androgen Receptor Antagonism for Proliferation (AID 2283787; active = hit-call score of the fitted dose curve at least 0.9, where 1 is the maximum;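 note: 22Rv1 human prostate cancer cells with growth followed by electrical impedance; hits lower the impedance growth signal relative to DMSO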)
# Chain of AR (gene 367) (P10275 whole entry, looked up): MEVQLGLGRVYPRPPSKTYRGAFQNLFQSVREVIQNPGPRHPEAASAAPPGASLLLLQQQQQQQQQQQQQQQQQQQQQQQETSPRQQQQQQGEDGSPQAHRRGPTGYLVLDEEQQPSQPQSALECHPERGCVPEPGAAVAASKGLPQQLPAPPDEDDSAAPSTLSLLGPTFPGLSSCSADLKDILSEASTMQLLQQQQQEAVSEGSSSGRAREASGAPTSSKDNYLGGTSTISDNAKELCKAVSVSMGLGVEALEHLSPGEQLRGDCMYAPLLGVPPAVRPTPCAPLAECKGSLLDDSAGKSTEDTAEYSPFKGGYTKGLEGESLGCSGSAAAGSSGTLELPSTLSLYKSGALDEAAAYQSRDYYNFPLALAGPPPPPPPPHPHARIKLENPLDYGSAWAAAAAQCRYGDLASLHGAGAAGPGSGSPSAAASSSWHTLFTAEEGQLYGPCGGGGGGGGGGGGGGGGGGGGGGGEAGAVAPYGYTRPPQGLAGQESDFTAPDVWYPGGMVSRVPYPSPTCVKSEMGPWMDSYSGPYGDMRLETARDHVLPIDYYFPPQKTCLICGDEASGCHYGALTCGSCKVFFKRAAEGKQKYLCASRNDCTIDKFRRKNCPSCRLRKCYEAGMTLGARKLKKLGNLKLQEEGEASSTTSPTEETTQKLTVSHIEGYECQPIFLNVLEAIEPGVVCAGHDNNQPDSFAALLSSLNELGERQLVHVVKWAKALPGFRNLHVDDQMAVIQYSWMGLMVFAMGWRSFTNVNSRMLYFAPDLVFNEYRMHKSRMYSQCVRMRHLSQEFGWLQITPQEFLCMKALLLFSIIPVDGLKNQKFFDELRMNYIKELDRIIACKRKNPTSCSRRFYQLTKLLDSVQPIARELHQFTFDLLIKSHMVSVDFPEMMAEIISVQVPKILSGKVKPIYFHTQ
# Summary of the method: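 Impedance-based real-time growth of 22Rv1 prostate cells, read 80 h after dosing. Eight concentrations, 1:4 series, top 100 uM final (0.5% DMSO), n = 2; signal decrease scored against DMSO.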
# [19] = CCTE_Deisenroth_5AR_NBTE_donor: CCTE's 5alpha-reductase NanoBRET Target Engagement Assay […], Deisenroth Lab (AID 2284319); conditions: actives raise or lower the signal
# Summary of the method: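 SRD5A2-NanoLuc, HEK293T, 20 h expression. Chemical 10 nM - 29.9 uM, 8 conc, duplicate; 3 h preincubation + 2 h testosterone tracer. Nano-Glo substrate plus extracellular NanoLuc inhibitor; donor lum 460 nm. DMSO baseline, bidirectional fit.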
# [20] = test system: SRD5A2 (gene 6716); assay: CCTE_Deisenroth_5AR_NBTE_ratio: CCTE's 5alpha-reductase NanoBRET Target Engagement Assay - Ratio, Deisenroth Lab (AID 2284322); conditions: actives raise or lower the signal
# Summary of the method: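 SRD5A2-NanoLuc HEK293T; cmpd 10 nM-29.9 uM, 3 h preinc + testosterone tracer 2 h; NanoBRET ratio 650/460; bidirectional fit vs DMSO.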
smiles,measurement,setting,value
CNC(=N[N+](=O)[O-])NCC1CCOC1 (stereo not given),outcome,[1],inactive
O=S(=O)(O)OOS(=O)(=O)O,outcome,[1],inactive
O=[N+]([O-])O,AC50,[2],88.5 nM (active)
same,outcome,[2],inactive
same,AC50,[3],189 nM (active)
same,outcome,[3],inactive
same,outcome,[4],inactive
same,outcome,[5],inactive
same,outcome,[6],inactive
same,outcome,[7],inactive
same,AC50,[8],3 nM (active)
same,outcome,[8],inactive
same,AC50,[9],3 nM (active)
same,outcome,[9],inactive
same,AC50,[10],0.0386 µM (active)
same,outcome,[10],inactive
same,AC50,[11],230 nM (active)
same,outcome,[11],inactive
same,outcome,[12],inactive
same,outcome,[13],inactive
same,outcome,[14],inactive
CC(C)COP(=O)(OCC(C)C)OCC(C)C,AC50,[15],19.2 µM (active)
O=C1C(Cl)=C(Cl)C(=O)C(Cl)=C1Cl,outcome,[16],inactive
CC(C)(c1cc(Cl)c(O)c(Cl)c1)c1cc(Cl)c(O)c(Cl)c1,AC50,[17],3.45 µM (active)
O=CNC(N1CCN(C(NC=O)C(Cl)(Cl)Cl)CC1)C(Cl)(Cl)Cl (stereo not given),outcome,[18],inactive
COc1cc(OC)c(OC)cc1C=O,outcome,[16],inactive
O=C(NCNC(=O)NC1C(=O)NC(=O)N1CO)NC1C(=O)NC(=O)N1CO (stereo not given),outcome,[18],inactive
Cc1ccc(OP(=O)(Oc2ccc(C)cc2)Oc2ccc(C)cc2)cc1 (tested in a mixture with another compound),AC50,[2],4200 nM (active)
same,AC50,[3],3700 nM (active)
same,outcome,[4],inactive
same,AC50,[5],7.32 µM (active)
same,AC50,[6],6.45 µM (active)
same,AC50,[7],3.66 µM (active)
same,AC50,[8],3400 nM (active)
same,AC50,[9],3320 nM (active)
same,AC50,[10],7.23 µM (active)
same,outcome,[11],inactive
same,AC50,[12],8.25 µM (active)
same,AC50,[13],6.01 µM (active)
same,outcome,[14],inactive
CC(C)c1ccc(O)cc1,outcome,[19],inactive
same,outcome,[20],inactive
CCCOC(=O)c1ccccc1C(=O)OCCC,outcome,[15],inactive
O=[N+]([O-])c1cc(C(F)(F)F)c(Cl)c([N+](=O)[O-])c1Cl,outcome,[16],inactive
C=CC(=O)OCC(CC)CCCC (stereo not given),outcome,[19],inactive
same,outcome,[20],inactive
CN(C)C(=O)C(c1ccccc1)c1ccccc1,outcome,[1],inactive
COc1cc(OC)nc(Oc2cccc(Oc3nc(OC)cc(OC)n3)c2C(=O)O)n1,outcome,[1],inactive
same,outcome,[18],inactive
Oc1ccc(Cl)cc1,outcome,[1],inactive
O=P(O)(Oc1ccccc1)Oc1ccccc1,outcome,[1],inactive
same,outcome,[19],inactive
same,outcome,[20],inactive
CCc1cccc(C)c1N(C(=O)CCl)[C@@H](C)COC,AC50,[15],4.35 µM (active)
CCCC=NO,outcome,[1],inactive
ClCC(Cl)Cl,outcome,[17],inactive
Nc1ccc(-c2ccc(N)c(N)c2)cc1N,outcome,[17],inactive
CC(=O)c1cc2c(cc1C)C(C)(C)C(C)CC2(C)C (stereo not given),outcome,[19],inactive
same,outcome,[20],inactive
CCCCOP(=O)(O)OCCCC,outcome,[16],inactive
c1cc(OCC2CO2)ccc1Cc1ccc(OCC2CO2)cc1 (stereo not given),outcome,[16],inactive
c1ccc2c(c1)CCCC2,outcome,[18],inactive
CCCCCCCCCCCCCCCC[N+](C)(C)C,AC50,[19],16.3 µM (active)
same,outcome,[20],inactive
CN(C)N,outcome,[18],inactive
